Screening data deposited in PubChem BioAssay by several laboratories.
Compounds with a hit are over-represented: about 5.2% of the library has one in this group of screens.
EphB4 antag: EphB4-ephrin-B2 interaction antagonists, primary screen, biochemical, TNYL-RAW peptide probe, fluorescence polarization; inhibition, % at 7 µM; Ephrin type-B receptor 4 (Homo sapiens), P54760; EphB4 LBD / TNYL-RAW-Alexa532 peptide; 0.15% of 97,000 active;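 active = inhibition above the screen-wide mean inhibition plus 3 SD, cut at about 15% in these data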;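 also: 0% = DMSO wells and 100% = excess unlabeled TNYL-RAW peptide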
PostGolgi ctrl: growth inhibition of yeast control strain, primary screen, counter-screen for post-Golgi transport modulator project; inhibition, % at 10 µM; AID 738, 2007; efflux-deficient yeast background strain, growth absorbance A615, 16 h; 5% of 98,000 active
Candida biofilm: clotrimazole potentiators killing Candida biofilms, primary screen, with clotrimazole, Alamar Blue | C. albicans biofilm + clotrimazole | inhibition, % at 6 µM | 0.14% of 85,000 active | AID 834, 2007;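 active = inhibition above 20%; inactive = inhibition below 20%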;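 also: preformed 24 hr biofilms exposed to compound for 48 hr; 0% = biofilm without compound and 100% = blank killed by clotrimazole plus chlorhexidine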
PostGolgi yeast: phenotypic screen on post-Golgi transport, primary screen; post-Golgi transport phenotypic cell assay; inhibition, % at 10 µM; 0.9% of 98,000 active;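 also: yeast cells grown in 1536-well plates; yeast grown about 18 h at 30C before absorbance read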
* hit, by the source's call; nt = not tested or not shown. Rule as the data show it, unless noted: active = inhibition above about 30%; inactive = the rest.

SMILES	EphB4 antag	PostGolgi ctrl	Candida biofilm	PostGolgi yeast
CCCc1cc(C(=O)Nc2c(C)n(C)n(-c3ccccc3)c2=O)no1	-7	14	3	0
Cc1ccc(C)n1-n1cnc2sc3c(c2c1=O)CCCCC3	5	13	4	2
CCC(=O)c1ccc(N2CCCC2)c(F)c1	-6	nt	9	nt
CC(C)c1nc(SCC(=O)NCc2ccccc2)n[nH]1	-1	1	-1	4
O=C(c1nn(Cc2ccccc2)c(=O)c2ccccc12)N1CCc2ccccc2C1	-1	57*	6	-6
CC(C)OCCCNC(=O)CCN1C(=O)COc2ccccc21	nt	-3	4	0
CC(=O)Oc1c(Cl)cc(Cl)cc1/C=C/c1ccc2ccccc2n1	2	54*	nt	-5
CCn1c(SCC(=O)NCc2ccccc2)nnc1-c1c[nH]c2ccccc12	1	1	4	-7
COc1cccc(C2NC(CCSC)(C(=O)O)C3C(=O)N(C(C)C)C(=O)C23)c1O (stereo not drawn)	3	40*	6	-9
O=C(NCc1ccc(C(F)(F)F)cc1)C1CC(c2c(Cl)cccc2Cl)=NO1 (stereo not drawn)	-3	11	nt	6
CCCCOc1ccc(C(=O)N2CC(C)OC(C)C2)cc1 (stereo not drawn)	7	5	3	1
COc1ccc(OC)c(C(C)NC=O)c1 (stereo not drawn)	5	39*	4	4
CC(C)CC(=O)N1CCN(S(=O)(=O)c2ccc(F)cc2)CC1	10	39*	nt	-6
CCN(CC)c1ccc(C2C(C(C)=O)C(=O)CC(C)(O)C2C(C)=O)cc1 (stereo not drawn)	-2	nt	10	nt
CC(C)CC(=O)O/N=C1\C(=O)N(c2ccccc2)c2ccccc21	2	22	nt	2
CCOc1ccccc1CNC(=O)CCN1C(=O)COc2ccccc21	9	44*	8	3
CC1=C(C(=O)OC(C)C)C(c2ccccn2)n2ncnc2N1 (stereo not drawn)	-7	33*	-4	-1
Cc1cccc(Oc2c(C=O)c3ccccc3n2C)c1	-5	16	nt	5
O=C(COC(=O)CCC(=O)c1cccs1)Nc1ccc(S(=O)(=O)N2CCOCC2)cc1	nt	41*	11	-5
Cc1nn2c(N3CCOCC3)c3c(nc2c1-c1ccccc1)CCCC3	-7	79*	5	1
CCC(C)c1ccc(S(=O)(=O)N2CCN(C(=O)COc3ccc4c(C)cc(=O)oc4c3)CC2)cc1 (stereo not drawn)	9	8	-4	-3
C(=N\Nc1ncnc2sc3c(c12)CCC3)/c1cccs1	2	34*	nt	19
O=C1CCCC2=C1C(c1ccccc1)CC(=O)N2c1ccccc1 (stereo not drawn)	9	35*	4	-2
O=S(=O)(c1ccc(Br)s1)N1CCN(c2ncccn2)CC1	-6	8	8	-1
CCOc1ccc2nnc(-c3ccc(Br)cc3)n2n1	-11	nt	8	nt
SMILES	EphB4 antag	PostGolgi ctrl	Candida biofilm	PostGolgi yeast
COc1ccc(C(=S)N2CCCC2)cc1C	-4	9	6	-1
CCN(CCCNC(=O)C1CCCN(S(=O)(=O)c2cnc[nH]2)C1)c1ccccc1 (stereo not drawn)	2	0	2	5
CCN1c2ccccc2-c2nc3ccccc3n2C1c1ccncc1 (stereo not drawn)	-2	10	-4	-14
CCCN(CCC)C(=O)CC(c1ccccc1)c1ccc(C)cc1O (stereo not drawn)	-1	17	5	5
O=C(C1CCCN(S(=O)(=O)Cc2ccccc2)C1)N1CCC(Cc2ccccc2)CC1 (stereo not drawn)	0	34*	3	5
COc1ccccc1C1CC(c2c(-c3ccccc3)c3cc(Cl)ccc3[nH]c2=O)=NN1S(C)(=O)=O (stereo not drawn)	17*	1	1	-1
O=C(c1cnccn1)N(c1ccccc1)C1(C(=O)NC2CCCC2)CCCCC1	-5	12	6	-1
COC(=O)c1ccc(Cn2cc(Cl)cn2)cc1	-2	2	7	-5
COCCOC(=O)c1c(C)oc2ccc(OC(=O)c3c(OC)cccc3OC)cc12	-1	20	3	-9
Cc1ccc(OCCNC(=O)/C=C/c2ccc([N+](=O)[O-])cc2)cc1C	-8	1	nt	-6
COc1cc2c(cc1OC)-c1nnc(-c3ccco3)n1C1(CCCC1)C2	0	nt	5	nt
COc1ccc(N2CC(O)=C(c3n(C)c4ccccc4[n+]3C)C2=N)cc1	4	16	8	-7
Cc1nn(-c2ccccc2)c(C)c1/C=N/NC(=O)c1cc(-c2ccc(Br)s2)[nH]n1	1	64*	nt	6
Cc1ccnc(SCCn2c(N3CCCCC3)nc3c2c(=O)n(C)c(=O)n3C)n1	20*	nt	4	nt
COc1ccc(C(=O)NC(C)(C)C)cc1S(=O)(=O)N1CCCC1	2	4	nt	2
O=C(C1CCN(Cc2ccccc2)CC1)N1CCCC1	nt	5	-2	-9
CC(C)(C)C(=O)/C=C(N)/C=C/c1ccccc1	1	33*	0	-2
CS(=O)(=O)c1nc(-c2cccs2)cc(C(F)(F)F)n1	-4	55*	13	8
O=C(CSc1ncnc2c1oc1ccccc12)N1CCc2ccccc2C1	nt	nt	9	nt
O=C1OCCC1Sc1nc(-c2ccccc2)cs1 (stereo not drawn)	5	-5	3	-5
CC1=C(C(=O)OCC(C)C)C(c2ccc(F)cc2)NC(=O)N1 (stereo not drawn)	4	33*	8	3
CN(C)S(=O)(=O)Oc1cccc(C(=O)Nc2ccc(Cl)c(Cl)c2)c1	-2	36*	nt	10
CC1(C)Cc2c(C#N)c(SCc3ccccc3)nc(N3CCOCC3)c2CO1	-10	38*	9	-5
O=C1CN(C(=O)c2ccc(Br)o2)C(c2ccc(F)cc2)c2cc(Cl)ccc2N1 (stereo not drawn)	-4	31*	7	0
CC(C)c1nc(N2CCOCC2)c(C#N)c2c1CCCC2	-2	10	2	-5
SMILES	EphB4 antag	PostGolgi ctrl	Candida biofilm	PostGolgi yeast
Cc1cc(C)c(S(C)(=O)=O)c(Sc2ccc(Cl)cc2)n1	3	31*	nt	16
CN(C(=O)COC(=O)c1ccc(Cl)cc1N)C1CCS(=O)(=O)C1 (stereo not drawn)	4	3	nt	2
Cc1cc(C)cc(N2C(=O)CC(n3nc(C)cc3C)C2=O)c1 (stereo not drawn)	-1	-10	1	-1
CC(=O)N1N=C(c2ccc(C)cc2)OC1c1ccc(C)cc1 (stereo not drawn)	-1	34*	5	-3
Cc1cccn2c(/C=N/OCc3cccc(F)c3)c(-c3ccc(Cl)cc3)nc12	7	6	nt	-9
C=CCN1C(=O)C(C)(C)Nc2ccccc21	-8	-3	3	-3
S=C(N/N=C/c1ccccc1Cl)Nc1ccccc1	-1	7	nt	6
